From PubChem BioAssay (EPA / NIEHS) come the findings set out here.

The source made the active and inactive calls. Rule for the calls: active = hit-call score of the fitted dose curve at least 0.9, where 1 is the maximum; inactive = score below 0.9.

The nature of assay [1]: ATG_CRE_CIS: Attagene CIS-FACTORIAL HepG2 Assay for human cAMP Responsive Element (CRE) binding protein 3 (AID 2282926). Conditions: HepG2 CRE cis-reporter, Attagene multiplexed mRNA; actives raise or lower the signal. In a few lines: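 Liver-derived HepG2, transfected with a CRE-containing reporter panel, exposed 24 h; transcript levels sized and quantified by capillary electrophoresis of labelled amplicons; signal changes either way referenced to vehicle.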

The target of assay [2] is CCAAT/enhancer-binding protein beta (Homo sapiens) (UniProt P17676). In words: ATG_C_EBP_CIS: Attagene CIS-FACTORIAL HepG2 Assay for human CCAAT/Enhancer Binding Protein (C/EBP) beta (AID 2282927). The note with it: HepG2 Attagene cis-factorial transcription factor reporter; actives raise or lower the signal. In a few lines:
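Transiently transfected HepG2 (MRTU library, endogenous TF-driven promoters); 24 h dosing; total RNA → oligo(dT) RT → PCR → 6-FAM primer extension → HpaI digest → CE; fit bidirectionally vs DMSO.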

Assay [3] in a line: ATG_CMV_CIS: Attagene CIS-FACTORIAL HepG2 Assay for human CMV (Internal Marker) (AID 2282928).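 Note: endpoint acts as a background internal control marker rather than a target.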 The note with it: HepG2 CMV promoter reporter, transcription factor profiling; actives raise or lower the signal. In a few lines: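 Bidirectional fits against DMSO are applied to reporter mRNA, read by RT-PCR with capillary electrophoresis, from HepG2 cells exposed 24 h. The endpoint serves as an internal CMV background marker within the cis-factorial reporter panel.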

Assay [4] is described as follows: ATG_DR4_LXR_CIS: Attagene CIS-FACTORIAL HepG2 Assay for human Liver X Receptor (LXR), DR4 submotif (AID 2282929). Conditions: HepG2 Attagene DR4 cis-reporter, mRNA transcription; actives raise or lower the signal. In a few lines: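 DR4 cis-reporter in HepG2, 24 h exposure. Detection: RT-PCR, 6-FAM labelling, CE fragment analysis. Endpoint fitted bidirectionally, DMSO = baseline.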

The target in assay [5] is Aryl hydrocarbon receptor (Homo sapiens) (UniProt P35869). In words: ATG_Ahr_CIS: Attagene CIS-FACTORIAL HepG2 Assay for human Aryl Hydrocarbon Receptor (Ahr) (AID 2282930). The note with it: HepG2 AhR cis-factorial reporter transcription; actives raise or lower the signal. In a few lines:
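Read-out: reporter mRNA quantified by RT-PCR with fluorescent primer extension and capillary electrophoresis. Human HepG2 liver cells carried transfected cis-promoter reporter units and were exposed to chemical for 24 h; gain or loss fitted relative to DMSO.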

Assay [6] can be described thus: ATG_AP_2_CIS: Attagene CIS-FACTORIAL HepG2 Assay for human Activator Protein 2 (AP-2) (AID 2282932). Conditions: HepG2 AP-2 cis-reporter, Attagene transcription factor profiling; actives raise or lower the signal. In a few lines: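 Read-out: fluorescent reporter mRNA via RT-PCR and capillary electrophoresis, 24 h post-dose in transiently transfected HepG2. Endogenous factors drive cis-promoter reporters; gain or loss of signal fitted bidirectionally against DMSO.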

Assay [7] is described as follows: ATG_BRE_CIS: Attagene CIS-FACTORIAL HepG2 Assay for human Bone Morphogenetic Protein (BMP) Response Element (BRE) (AID 2282933). Conditions: HepG2 BMP response element reporter, Attagene transcription factor profiling; actives raise or lower the signal. In a few lines: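 HepG2 cells transiently transfected with multiplexed cis-element reporter units were dosed with chemical for 24 h. Reporter mRNA was measured by RT-PCR with fluorescent labelling, HpaI digestion and capillary electrophoresis; bidirectional fitting relative to DMSO.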

Assay [8] concerns the target Retinoic acid receptor alpha (Homo sapiens) (UniProt P10276). Put plainly: ATG_DR5_RAR_CIS: Attagene CIS-FACTORIAL HepG2 Assay for human Retinoic Acid Receptor Alpha (RARE), DR5 submotif (AID 2282934). Conditions: HepG2 Attagene cis-factorial RARE DR5 reporter, mRNA; actives raise or lower the signal. In a few lines:
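Read-out: DR5-driven reporter transcript measured by RT-PCR, 6-FAM primer extension, HpaI digest and capillary electrophoresis. Human HepG2 liver cells carry transiently transfected cis-element reporter constructs; dosing lasts 24 h. Gain or loss of signal fitted against DMSO baseline.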

The target in assay [9] is Transcription factor E2F1 (Homo sapiens) (UniProt Q01094). In words: ATG_E2F_CIS: Attagene CIS-FACTORIAL HepG2 Assay for human E2F Transcription Factor 1 (AID 2282935). Conditions: HepG2 Attagene cis-reporter, E2F reporter RNA transcripts; actives raise or lower the signal. In a few lines: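 Transient MRTU transfection of HepG2; 24 h compound exposure; RNA → oligo(dT) RT → PCR → FAM label → HpaI cut → CE fluorescence. Gain/loss of signal fit against DMSO.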
Sequence of Transcription factor E2F1 (Homo sapiens) (Q01094 whole entry, looked up): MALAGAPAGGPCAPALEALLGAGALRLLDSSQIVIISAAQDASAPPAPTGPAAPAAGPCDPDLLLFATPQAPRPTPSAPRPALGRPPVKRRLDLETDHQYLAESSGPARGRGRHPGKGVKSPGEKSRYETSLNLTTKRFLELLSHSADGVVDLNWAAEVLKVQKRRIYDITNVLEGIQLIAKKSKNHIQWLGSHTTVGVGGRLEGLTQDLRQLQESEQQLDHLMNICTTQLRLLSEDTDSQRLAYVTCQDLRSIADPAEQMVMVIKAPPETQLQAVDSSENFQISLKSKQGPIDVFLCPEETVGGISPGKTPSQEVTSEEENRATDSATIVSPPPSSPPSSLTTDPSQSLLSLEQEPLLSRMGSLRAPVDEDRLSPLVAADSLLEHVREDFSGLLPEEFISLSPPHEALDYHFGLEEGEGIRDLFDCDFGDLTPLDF

Assay [10] can be described thus: ATG_E_Box_CIS: Attagene CIS-FACTORIAL HepG2 Assay for human Enhancer Box (E-box) (AID 2282936). Conditions: HepG2 E-box cis-reporter transcription, actives raise or lower the signal. In a few lines:
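Transiently transfected HepG2, endogenous TF-driven reporters, 24 h dosing. Readout: RT-PCR plus capillary electrophoresis of fluorescent reporter fragments. Gain or loss of signal fitted bidirectionally against DMSO baseline.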

Assay [11] in a line: ATG_M_61_CIS: Attagene CIS-FACTORIAL HepG2 Assay for M61 Transcription Factor (Internal Marker) (AID 2282937). The note with it: HepG2 Attagene CIS-FACTORIAL M61 internal marker reporter; actives raise or lower the signal. In a few lines:
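Background-control endpoint: HepG2 cells with cis-regulated reporter constructs, 24 h exposure, reporter mRNA detected via fluorescent primer extension and capillary electrophoresis; values from bidirectional fitting with DMSO baseline.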

Assay [12] in a line: ATG_EGR_CIS: Attagene CIS-FACTORIAL HepG2 Assay for human Early Growth Response 1 (EGR1) (AID 2282938). Conditions: HepG2 Attagene CIS-FACTORIAL EGR reporter mRNA; actives raise or lower the signal. In a few lines:
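Endpoint derived by bidirectional fitting versus DMSO vehicle. Method: cis-promoter reporter units transfected into HepG2, 24 h dosing, RNA isolation, RT-PCR with 6-FAM primer extension and HpaI digestion, then capillary electrophoresis fluorescence detection.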

Assay [13] is described as follows: ATG_M_19_CIS: Attagene CIS-FACTORIAL HepG2 Assay for M19 Transcription Factor (Internal Marker) (AID 2282939). Conditions: HepG2 Attagene CIS-FACTORIAL M19 internal marker reporter; actives raise or lower the signal. In a few lines: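 HepG2 cells transiently transfected with cis-regulated multiple reporter transcription units were dosed for 24 h; reporter mRNA was quantified by RT-PCR, 6-FAM primer-extension labelling, HpaI digestion and capillary electrophoresis, with bidirectional fitting against DMSO baseline.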

Assay [14] in a line: ATG_Ets_CIS: Attagene CIS-FACTORIAL HepG2 Assay for human Erythroblast Transformation Specific (ETS) (AID 2282941). Conditions: HepG2 ETS cis-reporter transcription, actives raise or lower the signal. In a few lines: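 Endogenous transcription factor activity read as reporter mRNA via RT-PCR and capillary electrophoresis, with gain or loss fitted bidirectionally against DMSO. Human HepG2 liver cells, transiently transfected CIS reporter constructs, 24 h exposure.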

Assay [15] concerns the target Hepatocyte nuclear factor 3-beta (Homo sapiens) (UniProt Q9Y261). In words: ATG_FoxA2_CIS: Attagene CIS-FACTORIAL HepG2 Assay for human Forkhead box A2 (FOXA2) (AID 2282942). The note with it: HepG2 cis-reporter transcription factor activity, 24 h; actives raise or lower the signal. In a few lines: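 Measured: reporter mRNA induction or loss in HepG2 transiently carrying multiple cis-regulated reporter units, 24 h after dosing. Quantified by RT-PCR plus capillary electrophoresis, normalised to DMSO.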

Assay [16] is described as follows: ATG_FoxO_CIS: Attagene CIS-FACTORIAL HepG2 Assay for human Forkhead box O (FoxO) (AID 2282943). Conditions: HepG2 Attagene cis-reporter, FoxO element, mRNA; actives raise or lower the signal. In a few lines: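 Read-out: fluorescence of 6-FAM-labelled reporter cDNA fragments resolved by capillary electrophoresis. Transiently transfected HepG2 cells were dosed for 24 h; activity fitted in both directions relative to DMSO controls.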

Assay [17] is described as follows: ATG_GATA_CIS: Attagene CIS-FACTORIAL HepG2 Assay for human GATA Binding Protein (AID 2282944). The note with it: HepG2 GATA cis-element reporter, Attagene multiplex mRNA; actives raise or lower the signal. In a few lines: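 HepG2 cells transiently transfected with multiplexed cis-element reporter units reflecting endogenous transcription factor activity; reporter mRNA measured after 24 h dosing by RT-PCR, 6-FAM labeling, HpaI digestion and capillary electrophoresis. Bidirectional fitting versus DMSO baseline.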

Assay [18] can be described thus: ATG_GLI_CIS: Attagene CIS-FACTORIAL HepG2 Assay for human Zinc Finger Protein GLI1 (AID 2282945). Conditions: HepG2, Attagene cis-factorial reporter mRNA, GLI element; actives raise or lower the signal. In a few lines:
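Transiently transfected HepG2 cells report endogenous transcription factor activity via cis-element-driven reporter units. After 24 h compound exposure, reporter mRNA was measured by RT-PCR with capillary electrophoresis; bidirectional fitting against DMSO baseline.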

Assay [19] in a line: ATG_AP_1_CIS: Attagene CIS-FACTORIAL HepG2 Assay for human Activator Protein 1 (AP-1) (AID 2282931). The note with it: HepG2 Attagene cis-factorial AP-1 reporter mRNA; actives raise or lower the signal. In a few lines: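 Cis-regulated reporter units transiently expressed in HepG2 report endogenous transcription-factor activity. Signal: reporter mRNA at 24 h, via RT-PCR and fluorescent capillary electrophoresis. Endpoint derived by bidirectional fitting, DMSO as negative control.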

Sequence of Aryl hydrocarbon receptor (Homo sapiens) (P35869 whole entry, looked up): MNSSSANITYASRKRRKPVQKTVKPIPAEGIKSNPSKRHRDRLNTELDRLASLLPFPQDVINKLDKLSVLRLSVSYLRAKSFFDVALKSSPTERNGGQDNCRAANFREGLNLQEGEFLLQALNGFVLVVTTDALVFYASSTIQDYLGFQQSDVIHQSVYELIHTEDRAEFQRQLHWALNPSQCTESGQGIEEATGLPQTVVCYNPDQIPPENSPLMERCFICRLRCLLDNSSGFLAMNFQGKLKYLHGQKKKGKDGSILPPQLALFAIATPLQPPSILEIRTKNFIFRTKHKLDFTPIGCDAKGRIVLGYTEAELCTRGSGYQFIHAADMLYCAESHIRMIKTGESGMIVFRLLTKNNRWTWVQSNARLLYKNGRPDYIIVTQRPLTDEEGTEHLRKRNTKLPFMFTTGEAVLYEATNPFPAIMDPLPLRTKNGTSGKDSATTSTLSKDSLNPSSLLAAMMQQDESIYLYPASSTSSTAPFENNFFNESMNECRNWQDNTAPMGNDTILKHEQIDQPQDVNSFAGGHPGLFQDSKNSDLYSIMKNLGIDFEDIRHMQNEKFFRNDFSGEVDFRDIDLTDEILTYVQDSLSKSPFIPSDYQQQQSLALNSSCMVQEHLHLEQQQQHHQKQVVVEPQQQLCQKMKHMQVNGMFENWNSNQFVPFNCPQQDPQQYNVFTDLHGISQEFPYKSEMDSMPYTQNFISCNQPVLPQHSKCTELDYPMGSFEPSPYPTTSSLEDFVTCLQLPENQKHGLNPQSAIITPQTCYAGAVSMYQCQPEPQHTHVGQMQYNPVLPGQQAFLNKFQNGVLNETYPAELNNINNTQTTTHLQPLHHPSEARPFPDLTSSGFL
Sequence of CCAAT/enhancer-binding protein beta (Homo sapiens) (P17676 whole entry, looked up): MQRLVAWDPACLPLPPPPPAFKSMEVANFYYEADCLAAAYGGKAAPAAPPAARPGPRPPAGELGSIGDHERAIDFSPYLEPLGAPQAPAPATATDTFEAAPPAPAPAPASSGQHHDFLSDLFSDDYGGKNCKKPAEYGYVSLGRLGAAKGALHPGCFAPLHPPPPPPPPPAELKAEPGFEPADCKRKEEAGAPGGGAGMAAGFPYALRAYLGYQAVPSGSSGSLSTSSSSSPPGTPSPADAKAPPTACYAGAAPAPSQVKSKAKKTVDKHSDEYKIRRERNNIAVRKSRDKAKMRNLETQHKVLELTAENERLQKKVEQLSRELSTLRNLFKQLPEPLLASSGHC
Sequence of Retinoic acid receptor alpha (Homo sapiens) (P10276 whole entry, looked up): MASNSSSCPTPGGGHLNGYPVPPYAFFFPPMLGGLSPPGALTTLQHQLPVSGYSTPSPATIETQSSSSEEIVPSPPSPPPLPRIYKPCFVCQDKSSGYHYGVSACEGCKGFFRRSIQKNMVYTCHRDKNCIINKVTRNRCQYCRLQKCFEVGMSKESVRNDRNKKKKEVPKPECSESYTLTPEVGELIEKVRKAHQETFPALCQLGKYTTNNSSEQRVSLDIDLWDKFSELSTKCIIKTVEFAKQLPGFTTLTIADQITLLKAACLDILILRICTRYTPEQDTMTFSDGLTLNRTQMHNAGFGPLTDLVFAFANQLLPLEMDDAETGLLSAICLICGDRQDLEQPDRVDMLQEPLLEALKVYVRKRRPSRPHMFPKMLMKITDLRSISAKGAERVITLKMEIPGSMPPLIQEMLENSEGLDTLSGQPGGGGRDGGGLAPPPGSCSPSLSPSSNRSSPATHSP
Sequence of Hepatocyte nuclear factor 3-beta (Homo sapiens) (Q9Y261 whole entry, looked up): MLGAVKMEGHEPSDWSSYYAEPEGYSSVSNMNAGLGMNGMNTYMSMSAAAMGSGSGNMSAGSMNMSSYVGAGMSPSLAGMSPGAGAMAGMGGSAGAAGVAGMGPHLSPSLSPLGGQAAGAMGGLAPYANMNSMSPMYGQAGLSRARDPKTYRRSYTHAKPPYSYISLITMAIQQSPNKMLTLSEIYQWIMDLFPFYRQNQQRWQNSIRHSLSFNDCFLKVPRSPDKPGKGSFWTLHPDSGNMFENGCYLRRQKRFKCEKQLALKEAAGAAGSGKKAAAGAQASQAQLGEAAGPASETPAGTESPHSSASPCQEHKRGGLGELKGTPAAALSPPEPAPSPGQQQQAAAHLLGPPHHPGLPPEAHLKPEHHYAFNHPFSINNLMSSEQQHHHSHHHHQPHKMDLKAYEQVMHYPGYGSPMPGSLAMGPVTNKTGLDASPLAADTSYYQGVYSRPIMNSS

For `N[C@@H](Cc1cc(I)c(Oc2cc(I)c(O)c(I)c2)c(I)c1)C(=O)O`, the compound was called inactive in assay [1], in assay [2], in assay [3], in assay [4], in assay [6] and in assay [7]. Also, the compound was classed as inactive in [8], in assay [9], in assay [10], in assay [11], in assay [12] and in [13]. Besides, the outcome in assay [14], in assay [15], in assay [16], in [17] and in [18] was inactive. For the same compound, in assay [5], the AC50 (commonly the midpoint of the concentration-response curve, whichever way the signal moves) is 3.62 µM (active).
With `COc1cc(Cl)c(OC)cc1N`, the compound was called inactive in assay [1], in assay [2], in assay [3], in assay [4], in assay [6] and in [7]. In addition, the outcome in assay [8], in assay [9], in assay [10], in [11], in [12] and in assay [13] was inactive. The result in assay [14], in [15], in [17] and in assay [18] was inactive. Also, the AC50 in assay [5] was 51.2 µM (active).
For the compound `CCCCN(CCCC)C(=O)N(CCCC)CCCC`, the call in [1], in assay [3], in assay [5], in [6], in assay [7] and in [8] was inactive. The result in [10], in assay [11], in assay [12], in assay [13], in [14] and in [15] was inactive. In [17], the call was inactive. For the same compound, the half-maximal activity concentration (AC50) in [2] was 44.5 µM (active); in [4], 27.9 µM (active); in [18], 51.7 µM (active).
Consider `O=C1OC[C@H](Cc2cccc(O)c2)[C@H]1Cc1cccc(O)c1`, for which the compound was called inactive in [1], in [2], in [3], in assay [5], in assay [19] and in assay [6]. Besides, the outcome in assay [7], in [8], in [9], in [10], in assay [11] and in assay [12] was inactive. For the same compound, the call in assay [13], in assay [14], in assay [15], in [16], in assay [17] and in assay [18] was inactive.
In the case of `CN(C)CCOC(C)(c1ccccc1)c1ccccn1` (stereo not given), the compound was called inactive in assay [1], in assay [2], in assay [3], in [4], in assay [5] and in assay [6]. For the same compound, the compound was called inactive in assay [8], in [9], in assay [10], in assay [11], in assay [12] and in [13]. In addition, the compound was classed as inactive in [14], in assay [15], in assay [16], in assay [17] and in assay [18].
For the compound `CCCCCCCCCC(=O)OC`, the call in assay [1], in assay [2], in assay [3], in [4], in [6] and in assay [7] was inactive. Further, the compound was classed as inactive in assay [8], in assay [9], in [10], in assay [11], in [12] and in assay [13]. The outcome in assay [14], in assay [15], in assay [16], in assay [17] and in assay [18] was inactive. Besides, the concentration at half-maximal activity (AC50) in assay [5] was 74.7 µM (active).
On to `CCCC[P+](CCCC)(CCCC)CCCC`, for which the call in assay [1], in assay [2], in [3], in assay [4], in assay [5] and in [6] was inactive. For the same compound, the call in assay [7], in assay [8], in assay [9], in assay [10], in assay [11] and in assay [12] was inactive. For the same compound, the outcome in assay [13], in assay [14], in assay [15], in [16], in assay [17] and in assay [18] was inactive.
On to `CCc1ncc(C)[nH]1`, for which the compound was called inactive in assay [1], in assay [2], in [3], in assay [4], in assay [5] and in [6]. Also, the result in [7], in assay [8], in [9], in [10], in assay [11] and in [12] was inactive. Moreover, the result in [13], in assay [14], in assay [15], in assay [16], in assay [17] and in assay [18] was inactive.
